# Results taken from ChEMBL document CHEMBL1961873, “Compounds: GSK PKIS; Assays: Nanosyn kinase panel” (2012).
# Tests used:
# [1] = target: Sphingosine kinase 1 (Homo sapiens) (UniProt Q9NYA1); conditions: at 1 µM;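 also: mean SPHK1 inhibition value reported from the GSK PKIS kinase panel screen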
# [2] = target: T1, Sphingosine kinase 2 (Homo sapiens) (UniProt Q9NRA0); conditions: at 0.1 µM
# T1 sequence (whole entry): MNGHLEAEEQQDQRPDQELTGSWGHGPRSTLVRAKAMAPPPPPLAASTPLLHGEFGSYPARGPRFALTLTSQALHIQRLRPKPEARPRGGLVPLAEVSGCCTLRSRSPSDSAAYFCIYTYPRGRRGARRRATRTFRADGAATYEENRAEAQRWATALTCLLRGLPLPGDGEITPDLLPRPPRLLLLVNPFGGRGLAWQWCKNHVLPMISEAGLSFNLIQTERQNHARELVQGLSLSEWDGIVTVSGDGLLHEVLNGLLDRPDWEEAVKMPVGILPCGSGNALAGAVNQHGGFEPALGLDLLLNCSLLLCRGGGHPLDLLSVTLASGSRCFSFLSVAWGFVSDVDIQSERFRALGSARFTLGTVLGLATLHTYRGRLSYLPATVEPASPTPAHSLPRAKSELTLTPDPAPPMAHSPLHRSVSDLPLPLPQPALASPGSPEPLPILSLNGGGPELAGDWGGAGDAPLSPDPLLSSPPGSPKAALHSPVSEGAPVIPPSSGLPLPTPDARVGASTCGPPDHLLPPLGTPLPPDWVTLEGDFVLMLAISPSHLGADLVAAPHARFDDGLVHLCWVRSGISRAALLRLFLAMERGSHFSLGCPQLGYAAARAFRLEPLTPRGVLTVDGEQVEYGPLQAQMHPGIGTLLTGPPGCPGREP
# [3] = target: T1, Sphingosine kinase 2 (Homo sapiens); conditions: at 1 µM
# [4] = target: Casein kinase II subunit alpha (Homo sapiens) (UniProt P68400); conditions: at 0.1 µM
# Sequence of Casein kinase II subunit alpha (Homo sapiens) (P68400 whole entry, looked up): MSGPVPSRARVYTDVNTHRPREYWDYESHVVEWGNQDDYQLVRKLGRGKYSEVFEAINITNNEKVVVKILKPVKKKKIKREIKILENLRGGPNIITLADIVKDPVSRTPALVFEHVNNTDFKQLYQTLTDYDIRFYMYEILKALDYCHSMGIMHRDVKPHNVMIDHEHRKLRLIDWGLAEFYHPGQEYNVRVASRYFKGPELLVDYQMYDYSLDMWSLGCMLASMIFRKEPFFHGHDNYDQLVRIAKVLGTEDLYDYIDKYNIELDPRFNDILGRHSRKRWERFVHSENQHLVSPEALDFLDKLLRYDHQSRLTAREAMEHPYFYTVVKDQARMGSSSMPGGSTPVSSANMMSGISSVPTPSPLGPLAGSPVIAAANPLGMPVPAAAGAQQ
# [5] = target: Casein kinase II subunit alpha (Homo sapiens) (UniProt P68400); conditions: at 1 µM
# [6] = target: T2, Inhibitor of nuclear factor kappa-B kinase subunit alpha (Homo sapiens) (UniProt O15111); conditions: at 0.1 µM
# T2 sequence (whole entry): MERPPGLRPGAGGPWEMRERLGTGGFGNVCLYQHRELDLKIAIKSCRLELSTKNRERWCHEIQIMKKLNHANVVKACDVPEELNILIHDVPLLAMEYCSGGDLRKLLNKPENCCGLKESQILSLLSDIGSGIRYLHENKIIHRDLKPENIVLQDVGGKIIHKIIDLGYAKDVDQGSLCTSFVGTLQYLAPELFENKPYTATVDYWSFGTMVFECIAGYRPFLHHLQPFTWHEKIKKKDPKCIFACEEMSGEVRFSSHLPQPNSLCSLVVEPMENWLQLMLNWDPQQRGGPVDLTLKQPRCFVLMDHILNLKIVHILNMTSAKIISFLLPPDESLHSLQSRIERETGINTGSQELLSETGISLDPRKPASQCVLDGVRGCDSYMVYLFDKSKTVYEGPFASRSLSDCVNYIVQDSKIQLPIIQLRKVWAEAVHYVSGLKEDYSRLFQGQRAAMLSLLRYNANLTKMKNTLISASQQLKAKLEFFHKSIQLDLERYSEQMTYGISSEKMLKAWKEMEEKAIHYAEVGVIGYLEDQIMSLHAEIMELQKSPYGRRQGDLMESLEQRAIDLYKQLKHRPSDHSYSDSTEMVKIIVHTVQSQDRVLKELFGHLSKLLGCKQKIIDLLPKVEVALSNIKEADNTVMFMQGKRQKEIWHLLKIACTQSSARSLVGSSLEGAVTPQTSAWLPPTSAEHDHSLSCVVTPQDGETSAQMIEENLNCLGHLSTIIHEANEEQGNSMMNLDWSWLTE
# [7] = target: T2, Inhibitor of nuclear factor kappa-B kinase subunit alpha (Homo sapiens); conditions: at 1 µM
# [8] = target: T3, Inhibitor of nuclear factor kappa-B kinase subunit beta (Homo sapiens) (UniProt O14920); conditions: at 0.1 µM
# T3 sequence (whole entry): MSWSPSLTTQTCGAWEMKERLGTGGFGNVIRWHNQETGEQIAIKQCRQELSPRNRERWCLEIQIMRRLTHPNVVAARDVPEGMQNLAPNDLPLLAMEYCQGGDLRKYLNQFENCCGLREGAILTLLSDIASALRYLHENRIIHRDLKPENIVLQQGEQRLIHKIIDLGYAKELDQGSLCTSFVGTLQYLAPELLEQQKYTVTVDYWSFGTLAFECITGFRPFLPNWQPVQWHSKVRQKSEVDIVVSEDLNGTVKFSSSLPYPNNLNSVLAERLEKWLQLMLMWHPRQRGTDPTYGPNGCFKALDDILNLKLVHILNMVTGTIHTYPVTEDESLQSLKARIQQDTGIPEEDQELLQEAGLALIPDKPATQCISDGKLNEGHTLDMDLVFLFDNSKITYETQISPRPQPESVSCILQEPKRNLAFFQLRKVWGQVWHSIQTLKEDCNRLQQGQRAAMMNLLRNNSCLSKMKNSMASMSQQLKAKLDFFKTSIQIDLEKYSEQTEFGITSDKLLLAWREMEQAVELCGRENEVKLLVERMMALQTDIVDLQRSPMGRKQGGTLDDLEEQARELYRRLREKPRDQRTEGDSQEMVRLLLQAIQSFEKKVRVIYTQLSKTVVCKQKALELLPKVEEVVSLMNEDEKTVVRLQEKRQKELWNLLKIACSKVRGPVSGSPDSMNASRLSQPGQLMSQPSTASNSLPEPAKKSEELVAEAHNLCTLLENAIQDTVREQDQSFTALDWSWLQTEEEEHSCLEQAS
# [9] = target: T3, Inhibitor of nuclear factor kappa-B kinase subunit beta (Homo sapiens); conditions: at 1 µM
# [10] = target: T4, Inhibitor of nuclear factor kappa-B kinase subunit epsilon (Homo sapiens) (UniProt Q14164); conditions: at 0.1 µM
# T4 sequence (whole entry): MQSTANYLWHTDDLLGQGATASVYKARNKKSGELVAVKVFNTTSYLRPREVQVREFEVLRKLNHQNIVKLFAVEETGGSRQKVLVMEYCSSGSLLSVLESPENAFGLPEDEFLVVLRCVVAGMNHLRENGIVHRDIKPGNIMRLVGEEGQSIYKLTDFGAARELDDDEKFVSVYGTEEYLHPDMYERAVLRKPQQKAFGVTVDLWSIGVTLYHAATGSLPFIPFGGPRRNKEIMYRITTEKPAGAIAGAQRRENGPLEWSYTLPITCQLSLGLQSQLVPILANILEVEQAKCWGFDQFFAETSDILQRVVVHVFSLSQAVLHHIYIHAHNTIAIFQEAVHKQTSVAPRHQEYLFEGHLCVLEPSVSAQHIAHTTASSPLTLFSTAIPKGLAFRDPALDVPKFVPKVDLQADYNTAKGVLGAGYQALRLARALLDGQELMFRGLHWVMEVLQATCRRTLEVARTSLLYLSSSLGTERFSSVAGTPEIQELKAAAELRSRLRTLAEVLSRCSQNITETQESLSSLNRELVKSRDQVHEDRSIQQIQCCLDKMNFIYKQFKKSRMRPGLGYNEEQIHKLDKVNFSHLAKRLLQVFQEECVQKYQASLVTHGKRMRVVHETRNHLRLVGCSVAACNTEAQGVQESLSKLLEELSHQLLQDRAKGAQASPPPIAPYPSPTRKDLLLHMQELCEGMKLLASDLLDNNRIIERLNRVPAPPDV
# [11] = target: T4, Inhibitor of nuclear factor kappa-B kinase subunit epsilon (Homo sapiens); conditions: at 1 µM
# [12] = target: T5, Serine/threonine-protein kinase Nek1 (Homo sapiens) (UniProt Q96PY6); conditions: at 0.1 µM
# T5 sequence (whole entry): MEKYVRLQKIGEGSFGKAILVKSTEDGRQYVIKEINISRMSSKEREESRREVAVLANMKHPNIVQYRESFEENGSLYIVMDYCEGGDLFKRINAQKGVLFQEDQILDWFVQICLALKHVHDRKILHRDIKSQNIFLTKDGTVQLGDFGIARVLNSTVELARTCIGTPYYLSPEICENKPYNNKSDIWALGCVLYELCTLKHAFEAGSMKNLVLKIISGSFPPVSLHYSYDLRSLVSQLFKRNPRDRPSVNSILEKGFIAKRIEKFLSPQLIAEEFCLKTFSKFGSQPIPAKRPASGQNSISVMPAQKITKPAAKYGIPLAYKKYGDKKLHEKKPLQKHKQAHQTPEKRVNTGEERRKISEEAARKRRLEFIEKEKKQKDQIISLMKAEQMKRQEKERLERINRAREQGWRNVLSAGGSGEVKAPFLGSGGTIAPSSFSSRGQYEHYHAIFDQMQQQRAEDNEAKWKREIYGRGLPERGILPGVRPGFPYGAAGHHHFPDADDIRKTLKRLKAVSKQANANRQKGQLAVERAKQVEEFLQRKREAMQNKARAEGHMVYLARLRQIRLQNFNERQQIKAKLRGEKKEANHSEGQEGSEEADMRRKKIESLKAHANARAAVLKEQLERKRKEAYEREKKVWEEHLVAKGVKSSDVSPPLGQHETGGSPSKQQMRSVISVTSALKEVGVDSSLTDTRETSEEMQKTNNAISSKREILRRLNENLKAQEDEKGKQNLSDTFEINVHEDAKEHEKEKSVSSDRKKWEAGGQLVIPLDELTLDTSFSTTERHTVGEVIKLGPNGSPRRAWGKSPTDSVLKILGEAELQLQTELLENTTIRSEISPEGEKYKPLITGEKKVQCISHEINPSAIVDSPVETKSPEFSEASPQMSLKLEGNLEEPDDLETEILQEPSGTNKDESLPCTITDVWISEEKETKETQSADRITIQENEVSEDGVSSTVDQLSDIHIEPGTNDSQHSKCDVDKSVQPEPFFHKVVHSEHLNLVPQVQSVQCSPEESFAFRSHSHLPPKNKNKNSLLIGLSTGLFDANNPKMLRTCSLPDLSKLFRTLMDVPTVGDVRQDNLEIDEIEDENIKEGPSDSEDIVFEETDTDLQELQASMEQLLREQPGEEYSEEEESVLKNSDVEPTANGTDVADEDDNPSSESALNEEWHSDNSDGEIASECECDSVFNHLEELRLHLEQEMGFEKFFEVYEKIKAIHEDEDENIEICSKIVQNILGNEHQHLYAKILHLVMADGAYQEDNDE
# [13] = target: T5, Serine/threonine-protein kinase Nek1 (Homo sapiens); conditions: at 1 µM
# [14] = target: T6, Serine/threonine-protein kinase Nek2 (Homo sapiens) (UniProt P51955); conditions: at 0.1 µM
# T6 sequence (whole entry): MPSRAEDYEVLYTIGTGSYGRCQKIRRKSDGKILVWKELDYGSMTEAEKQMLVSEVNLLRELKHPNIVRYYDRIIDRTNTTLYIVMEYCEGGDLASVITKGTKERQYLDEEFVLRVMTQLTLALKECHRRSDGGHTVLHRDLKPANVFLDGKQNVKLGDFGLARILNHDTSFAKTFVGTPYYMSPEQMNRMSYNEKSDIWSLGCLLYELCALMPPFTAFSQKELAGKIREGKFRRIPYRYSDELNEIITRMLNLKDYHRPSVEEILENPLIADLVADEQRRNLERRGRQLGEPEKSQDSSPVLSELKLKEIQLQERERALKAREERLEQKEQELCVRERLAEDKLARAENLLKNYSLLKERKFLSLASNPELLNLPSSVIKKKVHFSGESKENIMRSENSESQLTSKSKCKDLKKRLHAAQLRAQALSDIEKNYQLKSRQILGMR
# [15] = target: T6, Serine/threonine-protein kinase Nek2 (Homo sapiens); conditions: at 1 µM
# [16] = target: Serine/threonine-protein kinase Nek6 (Homo sapiens) (UniProt Q9HC98); conditions: at 0.1 µM
# Sequence of Serine/threonine-protein kinase Nek6 (Homo sapiens) (Q9HC98 whole entry): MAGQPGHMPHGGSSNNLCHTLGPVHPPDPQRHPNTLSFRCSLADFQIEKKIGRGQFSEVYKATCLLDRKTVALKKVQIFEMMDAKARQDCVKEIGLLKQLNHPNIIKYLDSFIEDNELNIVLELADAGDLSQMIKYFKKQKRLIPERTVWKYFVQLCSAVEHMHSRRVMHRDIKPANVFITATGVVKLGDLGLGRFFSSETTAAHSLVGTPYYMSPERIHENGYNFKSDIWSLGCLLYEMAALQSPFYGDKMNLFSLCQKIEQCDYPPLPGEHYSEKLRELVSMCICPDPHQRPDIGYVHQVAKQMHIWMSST
# [17] = target: Serine/threonine-protein kinase Nek6 (Homo sapiens) (UniProt Q9HC98); conditions: at 1 µM
# [18] = target: Serine/threonine-protein kinase Nek7 (Homo sapiens) (UniProt Q8TDX7); conditions: at 0.1 µM
# Sequence of Serine/threonine-protein kinase Nek7 (Homo sapiens) (Q8TDX7 whole entry, looked up): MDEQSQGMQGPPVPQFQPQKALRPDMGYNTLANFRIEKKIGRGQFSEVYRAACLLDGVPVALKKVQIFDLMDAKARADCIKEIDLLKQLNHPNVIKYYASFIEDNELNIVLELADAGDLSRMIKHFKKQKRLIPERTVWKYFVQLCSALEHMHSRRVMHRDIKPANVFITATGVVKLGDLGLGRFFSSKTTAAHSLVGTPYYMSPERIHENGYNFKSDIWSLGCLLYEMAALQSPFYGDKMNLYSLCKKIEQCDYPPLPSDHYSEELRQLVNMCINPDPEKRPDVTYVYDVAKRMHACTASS
# [19] = target: Serine/threonine-protein kinase Nek7 (Homo sapiens) (UniProt Q8TDX7); conditions: at 1 µM
# [20] = target: T7, Serine/threonine-protein kinase Nek9 (Homo sapiens) (UniProt Q8TD19); conditions: at 0.1 µM;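 also: reported value is the mean percent inhibition of NEK9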
# T7 sequence (whole entry): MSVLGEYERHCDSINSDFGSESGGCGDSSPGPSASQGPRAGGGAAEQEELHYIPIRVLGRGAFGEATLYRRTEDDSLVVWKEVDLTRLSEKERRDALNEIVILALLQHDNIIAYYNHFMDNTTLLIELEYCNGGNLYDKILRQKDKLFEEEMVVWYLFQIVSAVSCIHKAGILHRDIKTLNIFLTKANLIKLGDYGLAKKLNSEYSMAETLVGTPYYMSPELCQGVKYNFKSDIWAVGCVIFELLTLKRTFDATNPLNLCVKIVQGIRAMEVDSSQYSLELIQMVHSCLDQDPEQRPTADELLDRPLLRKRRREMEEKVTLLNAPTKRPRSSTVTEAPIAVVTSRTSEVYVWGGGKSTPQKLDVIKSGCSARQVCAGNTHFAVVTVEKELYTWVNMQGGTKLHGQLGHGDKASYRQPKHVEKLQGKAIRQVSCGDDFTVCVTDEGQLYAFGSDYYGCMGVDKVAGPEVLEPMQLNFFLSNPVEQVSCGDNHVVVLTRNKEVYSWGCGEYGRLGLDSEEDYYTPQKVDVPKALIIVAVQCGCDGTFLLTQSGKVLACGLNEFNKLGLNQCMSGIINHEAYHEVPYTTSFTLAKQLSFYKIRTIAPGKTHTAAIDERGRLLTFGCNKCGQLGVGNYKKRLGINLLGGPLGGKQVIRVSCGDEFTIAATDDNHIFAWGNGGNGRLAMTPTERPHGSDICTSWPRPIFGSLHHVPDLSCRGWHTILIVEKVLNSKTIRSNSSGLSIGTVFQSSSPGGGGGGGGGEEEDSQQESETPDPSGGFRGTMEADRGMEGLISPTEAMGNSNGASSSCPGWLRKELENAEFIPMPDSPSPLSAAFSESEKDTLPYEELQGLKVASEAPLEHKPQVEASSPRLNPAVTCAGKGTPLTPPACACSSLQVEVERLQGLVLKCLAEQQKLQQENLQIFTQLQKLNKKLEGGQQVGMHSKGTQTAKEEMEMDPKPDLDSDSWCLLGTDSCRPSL
# Sequence of Sphingosine kinase 1 (Homo sapiens) (Q9NYA1 whole entry): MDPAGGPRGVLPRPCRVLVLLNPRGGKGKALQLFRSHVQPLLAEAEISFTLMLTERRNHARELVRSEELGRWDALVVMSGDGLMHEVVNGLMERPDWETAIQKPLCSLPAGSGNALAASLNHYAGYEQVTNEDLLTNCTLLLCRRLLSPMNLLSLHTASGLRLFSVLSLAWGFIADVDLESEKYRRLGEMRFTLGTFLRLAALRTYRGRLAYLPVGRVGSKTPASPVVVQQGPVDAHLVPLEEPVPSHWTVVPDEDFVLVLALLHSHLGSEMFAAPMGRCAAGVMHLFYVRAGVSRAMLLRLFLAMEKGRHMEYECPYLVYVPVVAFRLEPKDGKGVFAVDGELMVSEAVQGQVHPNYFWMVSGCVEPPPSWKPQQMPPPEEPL
smiles,measurement,setting,value
O=C1Nc2ccccc2/C1=C/Nc1ccc(-n2cncn2)cc1,inhibition,[1],-4.72%
same,inhibition,[2],-0.36%
same,inhibition,[3],1.3%
same,inhibition,[4],7.12%
same,inhibition,[5],12.8%
same,inhibition,[6],11.8%
same,inhibition,[7],2.05%
same,inhibition,[8],9.35%
same,inhibition,[9],11.4%
same,inhibition,[10],7.57%
same,inhibition,[11],16.4%
same,inhibition,[12],2.46%
same,inhibition,[13],5.21%
same,inhibition,[14],4.4%
same,inhibition,[15],4.16%
same,inhibition,[16],4.59%
same,inhibition,[17],7.54%
same,inhibition,[18],5.44%
same,inhibition,[19],4.4%
same,inhibition,[20],5.79%
